Data on nine molecules can be found in PubChem BioAssay (EPA / NIEHS).

Assay [1] is described as follows: BSK_4H_Eotaxin3: BioMAP Diversity Plus: 4H Assay for Eotaxin 3 Biomarker Activity (AID 2283000).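 On outcome: CCL26 protein level quantified by ELISA in parallel with SRB cytotoxicity check.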 The settings on record: primary human endothelial cells (HUVEC); actives raise or lower the signal. Summed up: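 HUVEC, 24 h post-dose, ELISA for Eotaxin-3/CCL26. Gain or loss of signal fitted bidirectionally vs DMSO baseline.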
Assay [2] has as its target human Peroxisome Proliferator-activated Receptor alpha (PPARa), PPARA (gene 5465) (UniProt Q07869). As to the kind of experiment: ATG_PPARa_TRANS: Attagene TRANS-FACTORIAL HepG2 Assay for human Peroxisome Proliferator-activated Receptor alpha (PPARa) (AID 2283001; active means hit-call score of the fitted dose curve at least 0.9, where 1 is the maximum). The essentials: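 Gain-of-signal endpoint: reporter mRNA induction relative to DMSO, detected by fluorescent RT-PCR and capillary electrophoresis. HepG2 cells transiently carried GAL4-UAS-driven reporter units plus NR-Gal4 fusion; exposure lasted 24 h.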

Read-out in assay [3]: Intercellular Adhesion Molecule 1 (ICAM1), ICAM1 (gene 3383)
The assay can be described thus: BSK_3C_ICAM1: BioMAP Diversity Plus: 3C Assay for Intercellular Adhesion Molecule 1 (ICAM1) Biomarker Activity (AID 2283003). Conditions: primary human endothelial cells (HUVEC); actives raise or lower the signal. The essentials:
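ICAM-1 levels measured by ELISA after HUVEC cultures in the 3C system had been dosed for 24 h. Gain or loss of signal relative to DMSO was fitted in both directions.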

Assay [4] in a line: BSK_3C_Proliferation: Cell Proliferation Assessment in the BioMAP Diversity Plus: 3C Assay (AID 2283006).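 On AC50: potency may reflect either rise or fall in cell number versus DMSO.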 Conditions: primary human endothelial cells (HUVEC). The essentials: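 Read-out is total protein by SRB absorbance at 560 nm, taken as a proxy for relative cell number. Primary human umbilical vein endothelium cultured below confluence was dosed for 48 h, TCA-fixed and SRB-stained; curves were fitted bidirectionally versus DMSO.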

The target in assay [5] is Nuclear receptor subfamily 1 group I member 2 (Homo sapiens) (UniProt O75469). The assay can be described thus: ATG_PXR_TRANS: Attagene TRANS-FACTORIAL HepG2 Assay for human Pregnane X Receptor (PXR) (AID 2283008; active means hit-call score of the fitted dose curve at least 0.9, where 1 is the maximum). The essentials: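 Fluorescence intensity of FAM-labelled, HpaI-digested reporter amplicons, separated by capillary electrophoresis, quantifies induction. HepG2 cells with PXR-Gal4 trans-reporter system were exposed 24 h; DMSO defines baseline.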
Chain of Nuclear receptor subfamily 1 group I member 2 (Homo sapiens) (O75469 whole entry, looked up, the tested form may be a part): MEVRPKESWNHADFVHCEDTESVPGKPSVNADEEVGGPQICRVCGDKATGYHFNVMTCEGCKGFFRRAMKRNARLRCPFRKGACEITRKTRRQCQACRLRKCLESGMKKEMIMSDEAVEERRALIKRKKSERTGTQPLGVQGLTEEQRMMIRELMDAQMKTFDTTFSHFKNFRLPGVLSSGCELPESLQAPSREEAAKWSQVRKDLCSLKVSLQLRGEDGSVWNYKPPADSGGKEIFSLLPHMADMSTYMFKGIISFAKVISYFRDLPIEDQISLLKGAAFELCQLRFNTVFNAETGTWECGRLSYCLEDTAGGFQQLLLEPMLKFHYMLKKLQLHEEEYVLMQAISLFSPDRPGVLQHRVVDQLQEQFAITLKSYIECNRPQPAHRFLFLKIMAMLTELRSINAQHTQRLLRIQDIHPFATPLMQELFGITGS

The target of assay [6] is human RAR-related Orphan Receptor beta (RORb), RORB (gene 6096) (UniProt Q92753). The assay can be described thus: ATG_RORb_TRANS: Attagene TRANS-FACTORIAL HepG2 Assay for human RAR-related Orphan Receptor beta (RORb) (AID 2283010; active means hit-call score of the fitted dose curve at least 0.9, where 1 is the maximum). The essentials: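 Readout is reporter-gene mRNA induction, detected as fluorescence after RT-PCR and capillary electrophoresis, fitted for gain of signal against DMSO controls. Transiently transfected HepG2 liver cells carrying GAL4-UAS reporter constructs were treated for 24 hours.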
Chain of human RAR-related Orphan Receptor beta (RORb), RORB (gene 6096) (Q92753 whole entry, looked up, the tested form may be a part): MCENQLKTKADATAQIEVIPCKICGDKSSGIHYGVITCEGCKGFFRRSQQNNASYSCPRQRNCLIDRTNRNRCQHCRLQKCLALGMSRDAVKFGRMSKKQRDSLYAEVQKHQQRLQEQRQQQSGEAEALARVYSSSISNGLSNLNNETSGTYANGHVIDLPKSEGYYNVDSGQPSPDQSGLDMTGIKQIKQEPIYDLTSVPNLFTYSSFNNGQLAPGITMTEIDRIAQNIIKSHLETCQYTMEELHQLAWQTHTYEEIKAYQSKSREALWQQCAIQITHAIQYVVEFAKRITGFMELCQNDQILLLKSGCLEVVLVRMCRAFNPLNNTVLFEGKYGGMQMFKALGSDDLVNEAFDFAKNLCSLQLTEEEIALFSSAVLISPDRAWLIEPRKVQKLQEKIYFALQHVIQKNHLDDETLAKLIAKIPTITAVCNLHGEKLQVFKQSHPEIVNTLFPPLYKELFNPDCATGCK

The target of assay [7] is human RAR-related Orphan Receptor gamma (RORg), RORC (gene 6097) (UniProt P51449). The assay can be described thus: ATG_RORg_TRANS: Attagene TRANS-FACTORIAL HepG2 Assay for human RAR-related Orphan Receptor gamma (RORg) (AID 2283011; active means hit-call score of the fitted dose curve at least 0.9, where 1 is the maximum). Summed up:
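Readout: reporter transcript induction (RT-PCR, fluorescent primer extension, capillary electrophoresis) after 24 h compound exposure of transiently transfected HepG2 cells carrying a RORg-Gal4 chimera and GAL4-UAS reporters; DMSO served as baseline, with increasing signal fitted.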

The target of assay [8] is Retinoic acid receptor RXR-alpha (Homo sapiens) (UniProt P19793). The assay can be described thus: ATG_RXRa_TRANS: Attagene TRANS-FACTORIAL HepG2 Assay for human Retinoid X Receptor alpha (RXRa) (AID 2283012; active means hit-call score of the fitted dose curve at least 0.9, where 1 is the maximum). The essentials:
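Transient transfection of human HepG2 with multiple GAL4-UAS reporter constructs; 24 h compound exposure; total RNA isolated, reverse-transcribed, PCR-amplified, 6-FAM labelled, HpaI-cut, resolved by capillary electrophoresis. Positive-direction fit versus DMSO.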

Assay [9] concerns the target human Retinoid X Receptor beta (RXRb), RXRB (gene 6257) (UniProt P28702). The assay can be described thus: ATG_RXRb_TRANS: Attagene TRANS-FACTORIAL HepG2 Assay for human Retinoid X Receptor beta (RXRb) (AID 2283013; active means hit-call score of the fitted dose curve at least 0.9, where 1 is the maximum). The essentials: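 Transfect HepG2 with GAL4-UAS multi-reporter constructs (chimeric NR-Gal4, TRANS format); dose compound 24 h; isolate RNA, RT-PCR, FAM primer extension, HpaI digest; quantify by capillary electrophoresis; positive direction vs DMSO.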

Read-out in assay [10]: E-selectin (Homo sapiens) (UniProt P16581)
The assay can be described thus: BSK_3C_Eselectin: BioMAP Diversity Plus: 3C Assay for Eselectin Biomarker Activity (AID 2283015).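 On outcome: cell surface E-selectin protein quantified by ELISA 24 h after dosing.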 Conditions: primary human endothelial cells (HUVEC); actives raise or lower the signal. Summed up:
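Primary human umbilical vein endothelial cells (3C system) were dosed with chemical and cell-surface E-selectin measured by ELISA 24 h later. Bidirectional curve fitting used DMSO as negative control and baseline.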

Read-out in assay [11]: Monocyte Chemoattractant Protein-1 (MCP1), CCL2 (gene 6347)
The assay can be described thus: BSK_3C_MCP1: BioMAP Diversity Plus: 3C Assay for Monocyte Chemoattractant Protein-1 (MCP1) Biomarker Activity (AID 2283017). The settings on record: primary human endothelial cells (HUVEC); actives raise or lower the signal. Summed up:
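Primary human umbilical vein endothelial cells (3C system) were exposed to test chemical for 24 h, after which MCP-1 was quantified by ELISA. Activity was fitted bidirectionally against DMSO as negative control and baseline.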

Read-out in assay [12]: Monocyte Chemoattractant Protein-1 (MCP1), CCL2 (gene 6347)
As to the kind of experiment: BSK_4H_MCP1: BioMAP Diversity Plus: 4H Assay for Monocyte Chemoattractant Protein-1 (MCP1) Biomarker Activity (AID 2283018). The settings on record: primary human endothelial cells (HUVEC); actives raise or lower the signal. The essentials: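 ELISA read-out of MCP-1 from human vascular endothelial primary cells taken at 24 hours after compound exposure. Activity was fitted in both directions relative to DMSO, which served as negative control.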

Read-out in assay [13]: Human Leukocyte Antigen - DR isotype (HLADR), HLA-DRA (gene 3122)
The assay can be described thus: BSK_3C_HLADR: BioMAP Diversity Plus: 3C Assay for Human Leukocyte Antigen - DR isotype (HLADR) Biomarker Activity (AID 2283019).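 On outcome: ELISA of cell-surface HLA-DR on HUVEC 24 h after dosing.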 The settings on record: primary human endothelial cells (HUVEC); actives raise or lower the signal. Summed up:
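Primary human umbilical vein endothelial cells (3C system) were dosed with compound and cell-surface HLA-DR was quantified by ELISA at 24 h. Activity was fitted bidirectionally against DMSO as negative control and baseline.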

Read-out in assay [14]: Interleukin-8 (IL8), CXCL8 (gene 3576)
As to the kind of experiment: BSK_3C_IL8: BioMAP Diversity Plus: 3C Assay for Interleukin-8 (IL8) Biomarker Activity (AID 2283020). Conditions: primary human endothelial cells (HUVEC); actives raise or lower the signal. Summed up: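 ELISA read-out of IL-8 from human umbilical vein endothelium, measured 24 h after chemical dosing. Activity is expressed relative to DMSO negative control, with both increases and decreases fitted.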

Assay [15] has as its target Retinoic acid receptor alpha (Homo sapiens) (UniProt P10276). The assay can be described thus: ATG_RARa_TRANS: Attagene TRANS-FACTORIAL HepG2 Assay for human Retinoic Acid Receptor alpha (RARa) (AID 2283005; active means hit-call score of the fitted dose curve at least 0.9, where 1 is the maximum;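 on AC50: potency for increased reporter signal meaning RARa activation over DMSO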). The essentials: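 HepG2 cells transiently transfected with multiple reporter units expressing chimeric RARα-GAL4 fusion, with GAL4-UAS-driven reporters. After 24 h compound exposure, reporter mRNA induction quantified by RT-PCR and capillary electrophoresis with fluorescent labeling; gain-of-signal fitted relative to DMSO control.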

Read-out in assay [16]: Interleukin-1 alpha (IL1a), IL1A (gene 3552)
The assay can be described thus: BSK_BE3C_IL1a: BioMAP Diversity Plus: BE3C Assay for Interleukin-1 alpha (IL1a) Biomarker Activity (AID 2283016). The settings on record: primary human bronchial epithelial cells; actives raise or lower the signal. The essentials: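 BE3C primary human bronchial epithelium; cpd 24 h; IL-1a by ELISA; bidirectional fit vs DMSO; parallel SRB (0.1% SRB, 10% TCA fix, 560 nm) for cytotoxicity.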

Assay [17] concerns the target Peroxisome proliferator-activated receptor gamma (Homo sapiens) (UniProt P37231). As to the kind of experiment: ATG_PPARg_TRANS: Attagene TRANS-FACTORIAL HepG2 Assay for human Peroxisome Proliferator-activated Receptor-gamma (PPARg) (AID 2283007; active means hit-call score of the fitted dose curve at least 0.9, where 1 is the maximum). Summed up:
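Read-out: reporter mRNA induction, detected by fluorescence after RT-PCR and capillary electrophoresis. Transiently transfected human HepG2 liver cells carrying a chimeric NR-Gal4 construct were dosed for 24 h; activity was fitted upward relative to DMSO.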

Assay [18] has as its target human Retinoic Acid Receptor gamma (RARg), RARG (gene 5916) (UniProt P13631). The assay can be described thus: ATG_RARg_TRANS: Attagene TRANS-FACTORIAL HepG2 Assay for human Retinoic Acid Receptor gamma (RARg) (AID 2283009; active means hit-call score of the fitted dose curve at least 0.9, where 1 is the maximum). The essentials: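 Transient transfection of HepG2 with multi-reporter constructs, then 24 h chemical treatment. Total RNA isolated, reverse-transcribed, PCR-amplified, fluorescently labelled and resolved by capillary electrophoresis; activity scored as mRNA induction versus DMSO.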

Assay [19] addresses human Retinoic Acid Receptor beta (RARb), RARB (gene 5915) (UniProt P10826). As to the kind of experiment: ATG_RARb_TRANS: Attagene TRANS-FACTORIAL HepG2 Assay for human Retinoic Acid Receptor beta (AID 2283004; active means hit-call score of the fitted dose curve at least 0.9, where 1 is the maximum). The essentials: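 HepG2 cells transiently transfected with multiplexed GAL4-UAS reporter units expressing chimeric NR–Gal4 fusions; 24 h compound exposure. Reporter mRNA quantified by RT-PCR, 6-FAM labelling, HpaI digestion and capillary electrophoresis; gain-of-signal fitted against DMSO baseline.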

The target of assay [20] is human Thyroid Receptor alpha (THRa1), THRA (gene 7067) (UniProt P10827). The assay can be described thus: ATG_THRa1_TRANS: Attagene TRANS-FACTORIAL HepG2 Assay for human Thyroid Receptor alpha (THRa1) (AID 2283014; active means hit-call score of the fitted dose curve at least 0.9, where 1 is the maximum). Summed up:
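HepG2 cells transiently transfected with multiplexed GAL4-UAS reporter units for exogenous chimeric THRa1-Gal4; reporter mRNA measured 24 h after dosing by RT-PCR, 6-FAM labelling, HpaI digestion and capillary electrophoresis. Gain-of-signal fitted versus DMSO baseline.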

The structures appear in SMILES notation. Records with an inconclusive call do not appear. The source made the active and inactive calls. How the source made its calls, unless noted: active means hit-call score of the fitted dose curve at least 0.9, where 1 is the maximum; inactive means score below 0.9.

For orientation: AC50 means the midpoint of the concentration-response curve, whichever way the signal moves.

Chain of E-selectin (Homo sapiens) (P16581 whole entry, looked up): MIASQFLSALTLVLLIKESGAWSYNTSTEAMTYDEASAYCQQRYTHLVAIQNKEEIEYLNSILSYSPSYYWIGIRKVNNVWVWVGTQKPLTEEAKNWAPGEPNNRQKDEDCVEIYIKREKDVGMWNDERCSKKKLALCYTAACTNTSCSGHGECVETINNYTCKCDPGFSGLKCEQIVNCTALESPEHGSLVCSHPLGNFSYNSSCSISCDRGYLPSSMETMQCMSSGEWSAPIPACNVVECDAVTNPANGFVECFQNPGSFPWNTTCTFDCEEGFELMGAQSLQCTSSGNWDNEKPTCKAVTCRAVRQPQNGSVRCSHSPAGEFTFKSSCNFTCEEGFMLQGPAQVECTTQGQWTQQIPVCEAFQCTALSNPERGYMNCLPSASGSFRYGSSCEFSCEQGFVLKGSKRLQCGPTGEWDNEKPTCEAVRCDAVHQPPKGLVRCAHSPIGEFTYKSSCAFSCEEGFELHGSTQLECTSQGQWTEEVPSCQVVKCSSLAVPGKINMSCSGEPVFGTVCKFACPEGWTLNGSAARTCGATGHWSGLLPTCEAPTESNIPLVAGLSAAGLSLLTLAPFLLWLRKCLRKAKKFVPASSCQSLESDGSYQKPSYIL
Chain of human Retinoic Acid Receptor gamma (RARg), RARG (gene 5916) (P13631 whole entry, looked up): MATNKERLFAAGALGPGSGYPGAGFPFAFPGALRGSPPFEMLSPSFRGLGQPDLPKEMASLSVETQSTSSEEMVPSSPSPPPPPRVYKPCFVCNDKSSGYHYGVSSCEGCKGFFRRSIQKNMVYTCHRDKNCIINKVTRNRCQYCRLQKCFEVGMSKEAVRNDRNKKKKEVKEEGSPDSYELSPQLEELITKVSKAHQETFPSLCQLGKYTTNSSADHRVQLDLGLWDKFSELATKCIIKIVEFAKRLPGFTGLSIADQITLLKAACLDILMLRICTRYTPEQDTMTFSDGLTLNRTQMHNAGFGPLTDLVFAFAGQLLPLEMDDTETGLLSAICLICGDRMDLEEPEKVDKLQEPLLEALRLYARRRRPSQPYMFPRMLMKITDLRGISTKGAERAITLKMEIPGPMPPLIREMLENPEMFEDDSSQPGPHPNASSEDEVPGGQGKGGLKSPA
Chain of Peroxisome proliferator-activated receptor gamma (Homo sapiens) (P37231 whole entry, looked up, the tested form may be a part): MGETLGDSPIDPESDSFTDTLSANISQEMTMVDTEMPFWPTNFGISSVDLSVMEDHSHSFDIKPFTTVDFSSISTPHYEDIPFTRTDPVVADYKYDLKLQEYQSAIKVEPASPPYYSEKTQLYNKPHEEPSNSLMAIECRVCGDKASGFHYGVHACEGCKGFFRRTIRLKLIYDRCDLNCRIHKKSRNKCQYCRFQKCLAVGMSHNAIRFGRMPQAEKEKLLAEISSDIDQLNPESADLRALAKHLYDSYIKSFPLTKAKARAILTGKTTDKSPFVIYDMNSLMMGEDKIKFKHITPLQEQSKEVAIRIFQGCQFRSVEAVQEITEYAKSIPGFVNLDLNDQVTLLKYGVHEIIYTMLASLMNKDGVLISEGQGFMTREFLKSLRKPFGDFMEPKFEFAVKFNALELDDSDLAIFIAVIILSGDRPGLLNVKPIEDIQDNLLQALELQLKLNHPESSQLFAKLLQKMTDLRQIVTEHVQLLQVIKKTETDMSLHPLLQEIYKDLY
Chain of human Peroxisome Proliferator-activated Receptor alpha (PPARa), PPARA (gene 5465) (Q07869 whole entry, looked up, the tested form may be a part): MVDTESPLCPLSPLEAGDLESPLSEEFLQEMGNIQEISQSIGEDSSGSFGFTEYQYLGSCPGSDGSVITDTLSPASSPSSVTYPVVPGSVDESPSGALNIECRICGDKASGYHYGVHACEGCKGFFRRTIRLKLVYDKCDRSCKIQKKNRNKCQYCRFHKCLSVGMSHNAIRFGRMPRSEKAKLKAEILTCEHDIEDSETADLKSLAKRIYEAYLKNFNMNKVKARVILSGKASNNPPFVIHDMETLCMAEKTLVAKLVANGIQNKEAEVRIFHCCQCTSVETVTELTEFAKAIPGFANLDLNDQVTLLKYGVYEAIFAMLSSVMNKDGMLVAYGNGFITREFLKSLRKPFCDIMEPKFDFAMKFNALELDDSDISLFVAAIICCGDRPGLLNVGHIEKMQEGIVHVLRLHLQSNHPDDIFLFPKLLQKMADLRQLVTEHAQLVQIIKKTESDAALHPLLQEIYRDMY
Chain of human Retinoid X Receptor beta (RXRb), RXRB (gene 6257) (P28702 whole entry, looked up, the tested form may be a part): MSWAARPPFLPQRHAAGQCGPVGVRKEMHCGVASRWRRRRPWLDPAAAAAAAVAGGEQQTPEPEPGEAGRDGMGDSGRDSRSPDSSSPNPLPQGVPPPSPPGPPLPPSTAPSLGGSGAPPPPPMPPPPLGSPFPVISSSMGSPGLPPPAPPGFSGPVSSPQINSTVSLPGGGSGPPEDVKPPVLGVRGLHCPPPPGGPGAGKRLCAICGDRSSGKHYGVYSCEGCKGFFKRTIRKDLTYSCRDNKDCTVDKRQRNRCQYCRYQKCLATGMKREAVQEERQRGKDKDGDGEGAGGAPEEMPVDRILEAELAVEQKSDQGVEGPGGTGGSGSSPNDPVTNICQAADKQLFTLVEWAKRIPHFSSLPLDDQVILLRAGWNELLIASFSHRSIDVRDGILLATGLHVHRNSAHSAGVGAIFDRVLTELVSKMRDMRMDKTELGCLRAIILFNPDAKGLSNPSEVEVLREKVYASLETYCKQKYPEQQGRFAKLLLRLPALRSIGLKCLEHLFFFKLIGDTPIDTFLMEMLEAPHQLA
Chain of human RAR-related Orphan Receptor gamma (RORg), RORC (gene 6097) (P51449 whole entry, looked up, the tested form may be a part): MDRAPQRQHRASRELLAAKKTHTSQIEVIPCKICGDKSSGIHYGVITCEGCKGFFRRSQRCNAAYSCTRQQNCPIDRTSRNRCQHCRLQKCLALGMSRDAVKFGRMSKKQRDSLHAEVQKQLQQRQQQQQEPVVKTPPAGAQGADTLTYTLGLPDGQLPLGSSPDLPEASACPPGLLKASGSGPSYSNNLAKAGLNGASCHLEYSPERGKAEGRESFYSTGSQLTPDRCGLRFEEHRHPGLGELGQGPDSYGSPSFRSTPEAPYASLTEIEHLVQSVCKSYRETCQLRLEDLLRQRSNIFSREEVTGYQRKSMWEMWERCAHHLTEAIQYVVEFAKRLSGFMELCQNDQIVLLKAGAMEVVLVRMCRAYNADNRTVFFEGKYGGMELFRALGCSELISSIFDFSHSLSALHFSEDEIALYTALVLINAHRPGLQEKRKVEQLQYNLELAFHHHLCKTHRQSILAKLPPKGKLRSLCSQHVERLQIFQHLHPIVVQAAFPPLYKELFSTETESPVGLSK
Chain of Retinoic acid receptor alpha (Homo sapiens) (P10276 whole entry, looked up, the tested form may be a part): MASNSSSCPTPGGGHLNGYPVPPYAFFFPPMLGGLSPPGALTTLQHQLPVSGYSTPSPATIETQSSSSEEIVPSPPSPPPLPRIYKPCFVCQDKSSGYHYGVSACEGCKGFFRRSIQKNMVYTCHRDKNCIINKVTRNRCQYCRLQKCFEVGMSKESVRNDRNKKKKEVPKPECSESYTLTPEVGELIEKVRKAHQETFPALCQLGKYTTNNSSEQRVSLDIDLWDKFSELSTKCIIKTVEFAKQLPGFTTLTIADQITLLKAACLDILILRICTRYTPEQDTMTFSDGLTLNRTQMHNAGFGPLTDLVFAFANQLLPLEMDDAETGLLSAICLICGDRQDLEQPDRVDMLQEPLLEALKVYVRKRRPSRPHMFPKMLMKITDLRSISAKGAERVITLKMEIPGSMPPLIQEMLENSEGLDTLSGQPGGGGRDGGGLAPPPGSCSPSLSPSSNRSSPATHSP
Chain of Retinoic acid receptor RXR-alpha (Homo sapiens) (P19793 whole entry, looked up, the tested form may be a part): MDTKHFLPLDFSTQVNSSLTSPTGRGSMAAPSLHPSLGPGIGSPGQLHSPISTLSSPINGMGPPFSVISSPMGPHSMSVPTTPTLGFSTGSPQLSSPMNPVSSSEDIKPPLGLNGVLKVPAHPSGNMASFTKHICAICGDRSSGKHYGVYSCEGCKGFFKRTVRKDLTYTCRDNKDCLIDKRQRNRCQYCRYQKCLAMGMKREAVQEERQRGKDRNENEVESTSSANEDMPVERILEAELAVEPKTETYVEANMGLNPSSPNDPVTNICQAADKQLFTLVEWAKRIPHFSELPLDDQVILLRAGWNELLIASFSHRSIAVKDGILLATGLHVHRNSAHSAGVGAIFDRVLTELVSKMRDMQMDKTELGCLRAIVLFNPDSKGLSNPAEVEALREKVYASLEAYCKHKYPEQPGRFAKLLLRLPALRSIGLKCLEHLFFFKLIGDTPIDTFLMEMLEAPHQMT

Take `CCC(C)n1c(=O)[nH]c(C)c(Br)c1=O` (centres undefined): the result in assay [1], in assay [2], in assay [3], in [4], in [5] and in assay [6] was inactive. Besides, the molecule was classed as inactive in [7], in [8], in [9], in assay [10], in [11] and in assay [12]. Further, the result in assay [13] and in assay [14] was inactive.

On to `N#CN=C1SCCN1Cc1ccc(Cl)nc1`, for which the result in assay [1], in assay [2], in assay [3], in [15], in [4] and in assay [5] was inactive. The molecule was called inactive in [6], in assay [8], in assay [9], in [10], in [16] and in assay [11]. Moreover, the result in assay [12], in assay [13] and in assay [14] was inactive.

As to `CN=C=S`, the outcome in [1], in assay [2], in assay [15], in assay [5], in assay [7] and in assay [11] was inactive. The result in assay [12] and in assay [14] was inactive. In addition, the AC50 in assay [10] was 11.7 µM (active); in assay [13], 8.86 µM (active).

For the molecule `Cn1c(-c2ccccc2)cc(-c2ccccc2)[n+]1C`, the result in assay [1], in [2], in assay [3], in [4], in assay [9] and in assay [12] was inactive. The outcome in assay [14] was inactive. The AC50 in [10] is 1.56 µM (active); in assay [11], 5.41 µM (active); in assay [13], 2.89 µM (active).

Turning to `O=C(O)c1c(Cl)ccc2cc(Cl)cnc12`, the outcome in assay [1], in [2], in [3], in [17], in [10] and in assay [11] was inactive. The result in assay [12], in assay [13] and in assay [14] was inactive.

Consider `CCCN(CC)CC1COC2(CCC(C(C)(C)C)CC2)O1` (centres undefined), for which the outcome in assay [1], in [2], in assay [3], in assay [4], in [5] and in assay [18] was inactive. Besides, the molecule was classed as inactive in assay [6], in assay [7], in assay [8], in assay [9], in assay [10] and in [16]. Further, the result in [11], in assay [12] and in assay [14] was inactive. The AC50 in assay [13] was 6.16 µM (active).

`COCC(=O)N(c1c(C)cccc1C)C(C)C(=O)OC` (centres undefined): the result in assay [1], in [2], in [15], in [4], in [5] and in [8] was inactive. Also, the outcome in assay [10], in [11], in assay [12], in [13] and in [14] was inactive.

Regarding `CCOc1cc(C(C)(C)C)ccc1C1COC(c2c(F)cccc2F)=N1` (centres undefined), the AC50 in [1] was 29 µM (active); in assay [15] it was 3.63 µM (active); in assay [4], 14.4 µM (active); in assay [10] it was 18.9 µM (active); in assay [11], 27.6 µM (active); in assay [12] it was 18.5 µM (active). For the same molecule, the AC50 in [13] is 29.8 µM (active); in [14], 23.9 µM (active). Moreover, the call in assay [2], in assay [19], in [17], in [5], in assay [18] and in [7] was inactive. Also, the call in assay [8], in assay [9] and in [16] was inactive.

Turning to `CC1(C)CON(Cc2ccccc2Cl)C1=O`, the outcome in assay [1], in [2], in assay [19], in [15], in assay [17] and in assay [5] was inactive. Also, the molecule was classed as inactive in assay [18], in assay [6], in assay [7], in assay [8], in assay [20] and in [10]. For the same molecule, the outcome in assay [16], in [11], in assay [12], in [13] and in [14] was inactive.
